This note sets out measurements from PubChem BioAssay (EPA / NIEHS).

Active and inactive are the calls of the source. How the source made its calls: active means hit-call score of the fitted dose curve at least 0.9, where 1 is the maximum; inactive means score below 0.9.

What all share (details): mRNA level, 48 h; actives raise or lower the signal
Read-out in assay [1]: Interleukin 6 Receptor (IL6R), IL6R (gene 3570)
The assay is described as follows: LTEA_HepaRG_IL6R: Life Technologies and Expression Analysis (LTEA) Assay for Interleukin 6 Receptor (IL6R) using HepaRG (AID 2283510). The gist of the method: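 Concentration-response in human liver HepaRG cells: eight concentrations from 100 uM downward by half-logs, 48 h exposure, 0.5% DMSO vehicle. IL6R mRNA change measured by qRT-PCR and fitted in both directions relative to vehicle.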

Read-out in assay [2]: Potassium channel subfamily K member 1 (KCNK1), KCNK1 (gene 3775)
The assay is described as follows: LTEA_HepaRG_KCNK1: Life Technologies and Expression Analysis (LTEA) Assay for Potassium channel subfamily K member 1 (KCNK1) using HepaRG (AID 2283511). The procedure, abridged:
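Gain or loss of KCNK1 mRNA is the read-out, quantified by qRT-PCR against three housekeeping genes after 48 h chemical treatment of human HepaRG liver cells. Concentrations ran from 100 uM downward in half-log steps, vehicle 0.5% DMSO.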

Read-out in assay [3]: Keratin 19 (KRT19), KRT19 (gene 3880)
The assay is described as follows: LTEA_HepaRG_KRT19: Life Technologies and Expression Analysis (LTEA) Assay for Keratin 19 (KRT19) using HepaRG (AID 2283512). The procedure, abridged:
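Readout is qRT-PCR of KRT19 mRNA, normalized to ACTB, GAPDH and POLR2A, from HepaRG cells treated 48 h with eight-point half-log dilutions topping at 100 uM. Activity in either direction is scored relative to 0.5% DMSO vehicle.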

Read-out in assay [4]: Lipase C (LIPC), LIPC (gene 3990)
The assay is described as follows: LTEA_HepaRG_LIPC: Life Technologies and Expression Analysis (LTEA) Assay for Lipase C (LIPC) using HepaRG (AID 2283514). The procedure, abridged: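 Read-out is LIPC transcript level by TaqMan qRT-PCR, normalized to three housekeeping genes, after 48 h chemical treatment of human HepaRG liver cells. Curves span eight concentrations topping at 100 uM; activity in either direction scored relative to 0.5% DMSO.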

Read-out in assay [5]: Lipoprotein lipase (LPL), LPL (gene 4023)
The assay is described as follows: LTEA_HepaRG_LPL: Life Technologies and Expression Analysis (LTEA) Assay for Lipoprotein lipase (LPL) using HepaRG (AID 2283515). The procedure, abridged:
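Read-out is LPL transcript level by qRT-PCR, normalized to three housekeeping genes and fitted bidirectionally against the DMSO control. Human HepaRG cells received chemicals for 48 h at up to 100 uM.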

Read-out in assay [6]: MicroRNA 122 (MIR122), gene 406906
The assay is described as follows: LTEA_HepaRG_MIR122: Life Technologies and Expression Analysis (LTEA) Assay for MicroRNA 122 (MIR122) using HepaRG (AID 2283516). Further: the transcript read is the microRNA miR-122. The gist of the method:
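HepaRG, 48 h exposure, 8-pt half-log from 100 uM, 0.5% DMSO; TaqMan qRT-PCR; bidirectional fit vs DMSO.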

Read-out in assay [7]: matrix metalloproteinase-10 (MMP10), MMP10 (gene 4319)
Nature of the assay: LTEA_HepaRG_MMP10: Life Technologies and Expression Analysis (LTEA) Assay for matrix metalloproteinase-10 (MMP10) using HepaRG (AID 2283517). The gist of the method: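 Gain or loss of MMP10 mRNA is fitted relative to the 0.5% DMSO vehicle. The human hepatic line HepaRG receives a 48-hour serum-free exposure, in duplicate, with a maximum concentration of 100 uM.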

Read-out in the next assay: MYC, MYC (gene 4609)
Nature of the assay: LTEA_HepaRG_MYC: Life Technologies and Expression Analysis (LTEA) Assay for MYC using HepaRG (AID 2283518). The procedure, abridged: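 Expression changes were scored by TaqMan qRT-PCR with ACTB, GAPDH and POLR2A normalization. Cultures in serum-free induction medium received duplicate 8-point concentration series, highest 100 uM, for 48 h; DMSO (0.5%) served as baseline.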

Read-out in assay [8]: matrix metalloproteinase-3 (MMP3), MMP3 (gene 4314)
The assay is described as follows: LTEA_HepaRG_MMP3: Life Technologies and Expression Analysis (LTEA) Assay for matrix metalloproteinase-3 (MMP3) using HepaRG (AID 2283519). The gist of the method:
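HepaRG, human; 48 h dosing, 8 conc. (max 100 uM, half-log), duplicate, 0.5% DMSO. Readout: MMP3 transcript by Fluidigm TaqMan qRT-PCR, ACTB/GAPDH/POLR2A-normalised. Gain or loss fitted vs DMSO.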

Read-out in assay [9]: Protein phosphatase 2A (PPP2R4), PTPA (gene 5524)
Nature of the assay: LTEA_HepaRG_PPP2R4: Life Technologies and Expression Analysis (LTEA) Assay for Protein phosphatase 2A (PPP2R4) using HepaRG (AID 2283522). The gist of the method:
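Gene-expression endpoint in HepaRG hepatic cells: 48 h treatment across eight half-log concentrations up to 100 uM in 0.5% DMSO. PPP2R4 mRNA by qRT-PCR, normalized to three endogenous control genes.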

Read-out in assay [10]: Phosphatase and tensin (PTEN), PTEN (gene 5728)
The assay is described as follows: LTEA_HepaRG_PTEN: Life Technologies and Expression Analysis (LTEA) Assay for Phosphatase and tensin (PTEN) using HepaRG (AID 2283523). The gist of the method: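 Read-out is PTEN transcript level by multiplexed TaqMan qRT-PCR after 48 h chemical treatment of human HepaRG cultures in serum-free induction medium. Concentrations spanned 100 uM downward in half-log steps, 0.5% DMSO throughout; activity fitted in both directions against vehicle.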

Read-out in assay [11]: solute carrier (SLC22A1), SLC22A1 (gene 6580)
Nature of the assay: LTEA_HepaRG_SLC22A1: Life Technologies and Expression Analysis (LTEA) Assay for solute carrier (SLC22A1) using HepaRG (AID 2283524).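 On AC50: differentiated human HepaRG liver cells in serum-free induction medium.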 The gist of the method: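 HepaRG (human liver line), 48 h dosing in serum-free induction medium; 8 conc., half-log down from 100 uM, 0.5% DMSO vehicle, duplicates. Endpoint: SLC22A1 mRNA, qRT-PCR, housekeeping-normalized; gain/loss fit vs DMSO.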

Read-out in assay [12]: NAD(P)H dehydrogenase [quinone] 1 (NQO1), NQO1 (gene 1728)
Nature of the assay: LTEA_HepaRG_NQO1: Life Technologies and Expression Analysis (LTEA) Assay for NAD(P)H dehydrogenase [quinone] 1 (NQO1) using HepaRG (AID 2283526). The gist of the method: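 Human HepaRG hepatic cells received chemicals for 48 h in serum-free induction medium with 0.5% DMSO, up to 100 uM. Expression was assessed by TaqMan qRT-PCR against housekeeping controls and fitted bidirectionally against DMSO.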

Read-out in assay [13]: Nuclear factor erythroid 2-related factor 2 (Homo sapiens) (UniProt Q16236)
The assay is described as follows: LTEA_HepaRG_NFE2L2: Life Technologies and Expression Analysis (LTEA) Assay for Nuclear factor erythroid 2-related factor 2 (NFE2L2) Transcription Factor using HepaRG (AID 2283527). The gist of the method: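 Transcript level of NFE2L2 is the read-out, measured by microfluidic TaqMan qRT-PCR and normalized to three housekeeping genes. Human HepaRG cultures received test chemical for 48 h at up to 100 uM in half-log steps. Gain or loss of signal is fitted relative to 0.5% DMSO.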

Read-out in assay [14]: succinate dehydrogenase complex iron sulfur subunit B (SDHB), SDHB (gene 6390)
Nature of the assay: LTEA_HepaRG_SDHB: Life Technologies and Expression Analysis (LTEA) Assay for succinate dehydrogenase complex iron sulfur subunit B (SDHB) using HepaRG (AID 2283528). The procedure, abridged: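 SDHB transcript level read by TaqMan qRT-PCR, housekeeping-normalised (ACTB, GAPDH, POLR2A), after 48 h chemical treatment of plated HepaRG cells; eight concentrations top 100 uM, half-log steps, 0.5% DMSO, duplicates; fitted both directions against DMSO.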

Read-out in assay [15]: Signal transducer and activator of transcription 3 (Homo sapiens) (UniProt P40763)
The assay is described as follows: LTEA_HepaRG_STAT3: Life Technologies and Expression Analysis (LTEA) Assay for Signal transducer and activator of transcription (STAT3) using HepaRG (AID 2283529). The procedure, abridged: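 Read-out is STAT3 mRNA level by qRT-PCR, normalized to three housekeeping genes, in human HepaRG liver cells treated for 48 h. Concentrations ran from 100 uM downward in half-log steps; curves were fitted for gain or loss relative to 0.5% DMSO.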

Read-out in assay [16]: Nuclear factor NF-kappa-B p105 subunit (Homo sapiens) (UniProt P19838)
Nature of the assay: LTEA_HepaRG_NFKB1: Life Technologies and Expression Analysis (LTEA) Assay for Nuclear Factor Kappa B Subunit 1 (NFKB1) using HepaRG (AID 2283521).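 Further: differentiated human HepaRG liver cells in serum-free induction medium.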 The gist of the method: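 NFKB1 transcript was measured by TaqMan qRT-PCR on Fluidigm arrays, normalised to three housekeeping genes and fitted in both directions against 0.5% DMSO. HepaRG cells were dosed in duplicate for 48 h in serum-free induction medium, eight half-log steps from 100 uM.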

Read-out in assay [17]: Pyruvate Dehydrogenase Kinase 4 (PDK4), PDK4 (gene 5166)
The assay is described as follows: LTEA_HepaRG_PDK4: Life Technologies and Expression Analysis (LTEA) Assay for Pyruvate Dehydrogenase Kinase 4 (PDK4) using HepaRG (AID 2283525). The gist of the method: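 In this multiplexed human HepaRG expression assay, cells are treated 48 h with test chemicals across an eight-point range starting at 100 uM. PDK4 mRNA changes, normalized to ACTB/GAPDH/POLR2A, are fitted in both directions relative to vehicle.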

Sequence of Nuclear factor erythroid 2-related factor 2 (Homo sapiens) (Q16236 whole entry, looked up): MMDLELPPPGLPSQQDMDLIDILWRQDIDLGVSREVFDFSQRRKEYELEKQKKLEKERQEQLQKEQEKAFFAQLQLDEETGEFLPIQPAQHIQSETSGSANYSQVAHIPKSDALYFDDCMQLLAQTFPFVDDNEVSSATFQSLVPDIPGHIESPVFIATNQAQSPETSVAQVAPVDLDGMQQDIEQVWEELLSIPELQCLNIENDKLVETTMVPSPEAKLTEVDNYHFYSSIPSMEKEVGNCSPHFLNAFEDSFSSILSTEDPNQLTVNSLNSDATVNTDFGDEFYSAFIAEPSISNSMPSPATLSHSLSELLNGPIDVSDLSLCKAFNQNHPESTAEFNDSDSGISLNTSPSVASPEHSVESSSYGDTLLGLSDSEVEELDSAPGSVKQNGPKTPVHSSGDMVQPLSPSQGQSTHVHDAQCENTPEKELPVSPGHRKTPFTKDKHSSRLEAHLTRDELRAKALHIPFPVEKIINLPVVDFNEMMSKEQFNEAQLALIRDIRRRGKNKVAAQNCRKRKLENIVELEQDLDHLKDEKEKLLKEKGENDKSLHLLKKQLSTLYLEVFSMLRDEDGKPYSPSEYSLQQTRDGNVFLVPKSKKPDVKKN
Sequence of Signal transducer and activator of transcription 3 (Homo sapiens) (P40763 whole entry, looked up): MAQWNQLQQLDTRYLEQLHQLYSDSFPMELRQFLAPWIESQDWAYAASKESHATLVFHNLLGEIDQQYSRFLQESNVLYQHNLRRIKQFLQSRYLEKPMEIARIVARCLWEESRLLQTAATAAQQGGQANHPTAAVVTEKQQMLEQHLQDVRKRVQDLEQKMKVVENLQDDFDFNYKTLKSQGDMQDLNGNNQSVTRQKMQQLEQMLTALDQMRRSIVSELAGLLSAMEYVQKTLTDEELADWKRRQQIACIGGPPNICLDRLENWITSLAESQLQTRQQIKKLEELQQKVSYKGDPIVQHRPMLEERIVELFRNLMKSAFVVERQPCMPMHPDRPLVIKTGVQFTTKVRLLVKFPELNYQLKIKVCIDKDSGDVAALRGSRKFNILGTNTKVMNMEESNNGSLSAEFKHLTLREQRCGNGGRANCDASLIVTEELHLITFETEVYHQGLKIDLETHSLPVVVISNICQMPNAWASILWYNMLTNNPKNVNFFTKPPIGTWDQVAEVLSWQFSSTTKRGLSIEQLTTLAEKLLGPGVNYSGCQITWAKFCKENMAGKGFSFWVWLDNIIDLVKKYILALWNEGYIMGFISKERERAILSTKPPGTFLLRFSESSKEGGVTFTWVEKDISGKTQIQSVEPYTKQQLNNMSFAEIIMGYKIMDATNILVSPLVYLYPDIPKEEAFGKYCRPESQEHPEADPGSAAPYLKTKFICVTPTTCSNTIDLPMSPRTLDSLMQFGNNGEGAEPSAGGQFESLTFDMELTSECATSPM
Sequence of Nuclear factor NF-kappa-B p105 subunit (Homo sapiens) (P19838 whole entry, looked up): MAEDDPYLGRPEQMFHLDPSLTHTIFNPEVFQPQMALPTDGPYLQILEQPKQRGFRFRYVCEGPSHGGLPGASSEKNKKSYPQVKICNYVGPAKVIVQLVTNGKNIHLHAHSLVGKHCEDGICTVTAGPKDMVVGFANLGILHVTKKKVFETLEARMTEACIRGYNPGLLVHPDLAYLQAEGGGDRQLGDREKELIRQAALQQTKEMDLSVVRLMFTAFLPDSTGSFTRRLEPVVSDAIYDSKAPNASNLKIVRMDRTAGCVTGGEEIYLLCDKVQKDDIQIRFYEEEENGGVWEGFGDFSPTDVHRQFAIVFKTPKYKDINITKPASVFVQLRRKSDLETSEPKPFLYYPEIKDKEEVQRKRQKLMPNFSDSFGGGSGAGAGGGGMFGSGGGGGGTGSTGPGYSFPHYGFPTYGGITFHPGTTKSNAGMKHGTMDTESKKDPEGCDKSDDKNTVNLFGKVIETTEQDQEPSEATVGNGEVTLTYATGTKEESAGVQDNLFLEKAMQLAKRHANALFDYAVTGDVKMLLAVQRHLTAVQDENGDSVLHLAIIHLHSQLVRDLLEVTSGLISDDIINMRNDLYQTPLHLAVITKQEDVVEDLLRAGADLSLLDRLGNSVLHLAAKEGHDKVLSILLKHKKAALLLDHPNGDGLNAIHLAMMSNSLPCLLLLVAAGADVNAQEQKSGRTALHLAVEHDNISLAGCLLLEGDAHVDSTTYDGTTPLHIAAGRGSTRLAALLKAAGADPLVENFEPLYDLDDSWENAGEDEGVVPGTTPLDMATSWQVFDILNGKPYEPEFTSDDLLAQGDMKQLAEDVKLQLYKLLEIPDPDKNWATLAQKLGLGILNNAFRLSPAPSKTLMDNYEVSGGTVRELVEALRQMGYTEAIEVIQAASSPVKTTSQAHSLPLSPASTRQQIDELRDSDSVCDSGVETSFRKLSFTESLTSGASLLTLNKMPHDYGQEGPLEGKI

As to `CC1(c2ccc(Oc3ccccc3)cc2)OC(=O)N(Nc2ccccc2)C1=O` (centres undefined), the outcome in [1], in assay [10] and in assay [14] was inactive. In addition, the AC50 in assay [2] is 26.3 µM (active); in [3], 2.79 µM (active); in [4], 21.5 µM (active); in [5], 12.3 µM (active); in [6], 10.6 µM (active); in assay [7] it was 26.1 µM (active). Also, the AC50 with MYC, MYC (gene 4609) was 10.2 µM (active); in assay [8] it was 10.6 µM (active); in assay [9], 12.1 µM (active); in assay [11], 13.5 µM (active); in [12] it was 50.2 µM (active); in assay [13], 23 µM (active). Further, the concentration at half-maximal activity (AC50) in assay [15] was 50.2 µM (active).
Regarding `CCc1ccc(C(=O)NN(C(=O)c2cc(C)cc(C)c2)C(C)(C)C)cc1`, the result in assay [1], in assay [2], in [3], in assay [4], in [5] and in [6] was inactive. Further, the outcome in assay [7] was “inactive”; in the assay with MYC, MYC (gene 4609) it was “inactive”; in assay [8] it was “inactive”; in [16] it was “inactive”; in assay [9], “inactive”; in [10], “inactive”. The outcome in assay [11], in assay [12], in assay [13], in assay [14] and in assay [15] was inactive.
`C[C@H]1[C@H](c2ccc(Cl)cc2)SC(=O)N1C(=O)NC1CCCCC1`: the call in assay [1], in assay [2], in assay [8], in [10], in assay [17] and in assay [12] was inactive. Moreover, the outcome in assay [15] was inactive. For the same compound, the AC50 in assay [3] was 50 µM (active); in assay [4], 36.5 µM (active); in assay [5], 60.7 µM (active); in assay [6] it was 60 µM (active); in assay [7], 79.5 µM (active); with MYC, MYC (gene 4609), 71.1 µM (active). Moreover, the AC50 in assay [9] is 50 µM (active); in assay [11], 50 µM (active); in assay [13] it was 73 µM (active); in [14], 26.7 µM (active).
With `CCN(CC)C(=O)SCc1ccc(Cl)cc1`, the compound was called inactive in assay [1], in assay [2], in assay [3], in [4], in assay [5] and in assay [6]. In addition, the outcome was “inactive” in [7]; “inactive” with MYC, MYC (gene 4609); “inactive” in [8]; “inactive” in [16]; “inactive” in [9]; “inactive” in assay [10]. The compound was classed as inactive in assay [11], in assay [12], in assay [13], in [14] and in [15].
For `O=C(O)CCCOc1ccc(Cl)cc1Cl`, the compound was classed as inactive in assay [1], in assay [2], in assay [3], in [4], in assay [5] and in assay [6]. The outcome in assay [7] was “inactive”; with MYC, MYC (gene 4609), “inactive”; in assay [8], “inactive”; in [9] it was “inactive”; in [10], “inactive”; in [11], “inactive”. Besides, the compound was classed as inactive in [12], in assay [13], in [14] and in assay [15].
As for `N#Cc1c(Cl)c(Cl)c(Cl)c(C#N)c1Cl`, the result in assay [1], in assay [2], in assay [9], in [12], in [13] and in assay [14] was inactive. Besides, the call in assay [15] was inactive. Besides, the concentration at half-maximal activity (AC50) in [3] was 12.7 µM (active); in [4], 50 µM (active); in assay [5], 18 µM (active); in [6] it was 90.9 µM (active); in assay [7] it was 15.6 µM (active); in the assay with MYC, MYC (gene 4609), 50 µM (active). The concentration at half-maximal activity (AC50) in assay [8] is 21 µM (active); in [10], 68.7 µM (active); in [11], 61.5 µM (active).

What is called AC50 is the midpoint of the concentration-response curve, whichever way the signal moves.
